Laboratory results as given in PMC12136788.
Numbering of substitutions follows the chain as printed. The full ranking holds about 24,000 sequences; the median of “enrichment r” is about 0.99, and the highest 2% start at about 3.7. The sample as a whole holds a higher share of the highest values than the screen did.

T1: UNK ZnF1-3 (human, UniProt Q9C0B0 31-174)
T1 sequence: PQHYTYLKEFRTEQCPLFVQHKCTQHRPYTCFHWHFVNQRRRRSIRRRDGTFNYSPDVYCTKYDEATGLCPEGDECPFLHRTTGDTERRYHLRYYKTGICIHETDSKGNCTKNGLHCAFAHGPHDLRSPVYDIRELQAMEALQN

B1: 33328512_33328632_5828_CDS_ENSG00000198646_ENST00000359003|human|control|control (ssRNA)
RNA: GGGAGUUCUACAGUCCGACGAUCAUCUGCACCAUAUUGUUCUUCCCCUUUCUCAAGAGAGCCUGUAACUUUCUUACAUGCCUUGGUCAACAAAAUUUGGCCAAUUUUGUCCACUUUUCCUUUGCCCUUACUAGACGAGACUGGCAACAGAGGAUUGAGCAUCA
B2: chr12:95365269:95365270:-_ENSG00000184752_ENST00000327772|hu_hu|motif|central (ssRNA)
RNA: GGGAGUUCUACAGUCCGACGAUCUCAUUGUCUUUACUUGUAAGGUGUUGAAGGUGGGAUCCACUCCUGAAUCUUCUUUCGGGUGGUAGAAUAAGGUACAUAUUGUUCUGGGGUGCCAGUCACGUUGAAUUUAUGGUUCGUCCACAACAGAGGAUUGAGCAUCA
B3: chrX:106345308:106345309:+_ENSMUSG00000031246_ENSMUST00000033598|mus_mus|motif|central (ssRNA)
RNA: GGGAGUUCUACAGUCCGACGAUCUUCUCUCAUCCACUUCCGAUUCUCUUCAUUAGCUGCAAUAUCUUUUUCUUCAAAUCCGGUUUUGUUGGCUUCUAAGAAACAAAGCACAUCUUGCUGUUUCUUCUUAAUCGCCGUAGAGCCCAACAGAGGAUUGAGCAUCA
B4: 25284998_25285535_556_3pUTR_ENSMUSG00000054793_ENSMUST00000068023|mouse|control|control (ssRNA)
RNA: GGGAGUUCUACAGUCCGACGAUCCACGCUCCACACCUUGCCGUUCUCCUGGCCGCUGCUCACUCCUUUCAACUCCUUGCGAUCCCGAUACCAGCGCAGGACCGCUGCGGGGCGCGACCGCGGAACCAGGCAGCUGAGUUCCACCAACAGAGGAUUGAGCAUCA
B5: 122215373_122233679_156_5pUTR_ENSG00000114030_ENST00000344337|human|control|control (ssRNA)
RNA: GGGAGUUCUACAGUCCGACGAUCACUUUUCAGGCGAAAGUUCUCUUUUCCUGGGGUGGUCAUGAUUUCAGGCUCAAGGCAACCGAUCCCGGUGCCACCGCUGAAGUUAGCCCCUCGCUCGCCCGCCCGCCGUGCCACUCCCGCCAACAGAGGAUUGAGCAUCA
B6: 36851294_36856410_1128_CDS_ENSMUSG00000022837_ENSMUST00000023535|mouse|control|control (ssRNA)
RNA: GGGAGUUCUACAGUCCGACGAUCAUUUAGCUCCAACAUCAUCUUUGUUCGUUUAGAUCUGAAACUCCUCUGCAAGGCAAUCACAGCAGACGGAAGCUUCUUUAAUCUCUUUCUGGUCUGGAAACCUUUCCAAUAGGCUUGAAUCAACAGAGGAUUGAGCAUCA
B7: chr18:52893488:52893489:-_ENSG00000196628_ENST00000354452|hu_hu|hu_hu_hu_mus_True|48_48 (ssRNA)
RNA: GGGAGUUCUACAGUCCGACGAUCUAUUUAGACCAUUUCCGCGGAGUUAUGGCAUUUACUCAGUGCUGAUAGGUGGAAAAACUACUUGAACAGGGAUUUUUUUUUUCCUUAAUACAUGCCAAGAUUGUGUGGCUGUCAAAACAGCAACAGAGGAUUGAGCAUCA
B8: chr4:142145789:142145790:+_ENSG00000109445_ENST00000262990|hu_hu|FALSE|FALSE (ssRNA)
RNA: GGGAGUUCUACAGUCCGACGAUCACACUGUGCACAAAUUGGUAACUUCUGUACAGAAUUACAAAAGUAGCAAAAUGCUCUAUUCUUCUGCCGCCUCUGACACUUGUCACAUUCCAUUGAGGCAUUACAUGGAUGUUUAGCUAACAACAGAGGAUUGAGCAUCA
B9: chr11:101919151:101919152:-_ENSMUSG00000017314_ENSMUST00000017458|mus_mus|motif|central (ssRNA)
RNA: GGGAGUUCUACAGUCCGACGAUCAAAUGAGAUUCCUAAUAUAAUAAAUAUAUUUCUAGCAUUUGUAAUAAAUAUUCUGUCGGUUCUCCCUCCCUCCCCUUCUCUAGGAUAUGGGCACACAGUGGUUCAGGGACAAGCUUGGGCCAACAGAGGAUUGAGCAUCA
B10: chr17:56552419:56552420:-_ENSMUSG00000013236_ENSMUST00000086828|mus_mus|mus_mus_mus_hu_False|68_88 (ssRNA)
RNA: GGGAGUUCUACAGUCCGACGAUCAAAAAAUACACUAUUUAAAAAAAAAAGAAAAAAACGGGAUACAAAAAAAUAUAGAGUUUUAAAAGAAAGCUGGAUUCUGGUCCCAGCCCAGUGUCCCCAGGCUGCAGAGCGGGGAGGAGCCAACAGAGGAUUGAGCAUCA
B11: chr17:56552419:56552420:-_ENSMUSG00000013236_ENSMUST00000086828|mus_mus|mus_mus_mus_hu_False|1_68 (ssRNA)
RNA: B10 RNA with A48U, A49G, G50A, A53U, A54G, A55U, A56C, A138C, G139A, C143G
B12: chr17:56552419:56552420:-_ENSMUSG00000013236_ENSMUST00000086828|mus_mus|mus_mus_mus_hu_False|28_68 (ssRNA)
RNA: GGGAGUUCUACAGUCCGACGAUCAAAAAAUACACUAUUUAAAAAAAAUGAAAUGUCACGGGAUACAAAAAAAUAUAGAGUUUUAAAAGAAAGCUGGAUUCUGGUCCUUGCCAAAAGUCCCCAGGCUGCAGAGCGGGGAGGAGCCAACAGAGGAUUGAGCAUCA
B13: chr17:56552419:56552420:-_ENSMUSG00000013236_ENSMUST00000086828|mus_mus|mus_mus_mus_hu_False|48_68 (ssRNA)
RNA: B12 RNA with G88A, G92A, C93U, U94A, G95A, U107C, U108A, A112C, A114G, A115U
B14: chr17:56552419:56552420:-_ENSMUSG00000013236_ENSMUST00000086828|mus_mus|mus_mus_mus_hu_False|1_58 (ssRNA)
RNA: GGGAGUUCUACAGUCCGACGAUCAAAAAAUACACUAUUUAAAAAAAAUGAAAUGUCACGGGAUACAGUUACACUGACACUAUUAAAAGAAAGCUGGAUUCUGGUCCCAGCCCAGUGUCCCCAGGCUGCAGAGCGGGGCAGAGGCAACAGAGGAUUGAGCAUCA
B15: chr7:7679991:7679992:-_ENSG00000106399_ENST00000396682|hu_hu|hu_hu_hu_mus_False|68_68 (ssRNA)
RNA: GGGAGUUCUACAGUCCGACGAUCUGGGAUGAAUCUUUUCCAGCUUCCCCACGAAGCACACGGGCCGGUCGAUGAAUUGUGGUAACAUGCUGGCGUUGACGCGCGCUUUGGGGAGCUGCAUUAUGUCCUCCAUGAUUCUGCCGCCAACAGAGGAUUGAGCAUCA
B16: 76906679_76906799_897_3pUTR_ENSMUSG00000022010_ENSMUST00000022587|mouse|control|control (ssRNA)
RNA: GGGAGUUCUACAGUCCGACGAUCUGGGGAGGGUUGAAAAGGCACAGAGCUCCUCGGGGUCAAUUAAACCAUUCCUCAGACAUCUGCCACGUUGCACAGGGCACAUCCCUGCUCACUCUCUGAUUAACCUUUAAUUCACUCAACCAACAGAGGAUUGAGCAUCA
B17: 129354385_129360783_1558_CDS_ENSG00000056277_ENST00000370978|human|control|control (ssRNA)
RNA: GGGAGUUCUACAGUCCGACGAUCAUGUUCAGCUUUCUCCUUGCUGGUCAAAAAUUGUAGUCUGCAUUUUGGGCAACGAUGAACUCCUUUUUUCUGAUGCUUCAUGUAAUGAUUCAUGUAGGGGGUUGCCAUUUUACUAACUUUCAACAGAGGAUUGAGCAUCA
B18: chr2:219525992:219525993:+_ENSG00000074582_ENST00000359273|hu_mus|FALSE|FALSE (ssRNA)
RNA: GGGAGUUCUACAGUCCGACGAUCGAUCCAUUUUCCCUGAUACCAAAUGAAGUGGUUUCCAGGGCUGGGGAUAAAUUCAAACUUGGUGGAGAUCCGGCCACUUUCAUGCUGAAGGUAUGAGGUUUCAACACUGAGGUGCUGAGUCAACAGAGGAUUGAGCAUCA
B19: 156047189_156047309_678_CDS_ENSG00000254726_ENST00000532414|human|control|control (ssRNA)
RNA: GGGAGUUCUACAGUCCGACGAUCGAUGGUUGCCCCUUUGGGGCCCACCACCAGCCCCACCACGCGGUAGGGCACCCGCACACGGAUGGUCACCUGGCCGGGCAGAGCAGGAGCCACACCAAAGGCGGCGCCUGACUUGUUGCGCAACAGAGGAUUGAGCAUCA
B20: 107436344_107436464_280_CDS_ENSMUSG00000020721_ENSMUST00000106746|mouse|control|control (ssRNA)
RNA: GGGAGUUCUACAGUCCGACGAUCGGCAAUUCUGUAAAGAAGACUCUCAAUUUUGAUGCGCUCAACCUCCACCGGGCACGGCCCUGUGAAGUCUGCCAUGGAGUACUGGCCAAGAGAGAGCAGGGCGUCGGUGCAGUGCUGGAGCAACAGAGGAUUGAGCAUCA
B21: 139370288_139370408_1793_CDS_ENSG00000148396_ENST00000313050|human|control|control (ssRNA)
RNA: GGGAGUUCUACAGUCCGACGAUCGGUUGAGGGCUGGGACACGCUGCCACGGUAAUUCUGGCUCACAGUGGUCUCGUCUGUUUCACCUCCUACGGGAGAAGAAUCGAUUUGCUUAAAAAAACUACCUGAAGCUUCAUCCUCGGGCAACAGAGGAUUGAGCAUCA
B22: 15271559_15271679_6895_CDS_ENSG00000074181_ENST00000263388|human|control|control (ssRNA)
RNA: GGGAGUUCUACAGUCCGACGAUCGGGAAGUGGCUGGGCAGGCAGUGCCCCAGUGGUGGUGGCCAUGGCCCCAGUGGCAGUGGCUGGGCUAGGCGUGGAUUCGGACCAGUCUGAGAGGGAGGGAGGUGAGGGGCUGGCCCAGUGCAACAGAGGAUUGAGCAUCA

molecular target: T1, UNK ZnF1-3; assay: nsRBNS (natural sequence RNA bind-n-seq); RBNS binding buffer (assumed for nsRBNS): 25 mM Tris pH 7.5, 150 mM KCl, 3 mM MgCl2, 0.01% Triton X-100, 500 ug/ml BSA, 20 U/ml SUPERase-In, 4 C; UNK is unkempt and MSI1 is Musashi-1; names of the RNAs are library labels; protein concentration not given here; high values mean tight binding

Binder | binding signal [enrichment R]
B1 | 0.505
B2 | 0.831
B3 | 0.538
B4 | 0.858
B5 | 0.57
B6 | 0.644
B7 | 0.93
B8 | 1.04
B9 | 3.58
B10 | 16.7
B11 | 9.75
B12 | 9.22
B13 | 8.41
B14 | 3.44
B15 | 0.493
B16 | 1.14
B17 | 0.531
B18 | 0.804
B19 | 0.73
B20 | 0.894
B21 | 0.768
B22 | 2.43
